In PubChem BioAssay (NCI):
About 83,000 compounds went through this panel and 20% of them were active in at least one assay; those are over-represented in the sample as a whole.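 48-hour exposure, single concentration, 96-well plates; percent growth endpoint where 0 means no net growth. Active: below 10.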 The source made the active and inactive calls.

Columns and labels:
Test in all cases: NCI-60 one-dose screen, 48 h (100 = growth as untreated, 0 = no growth, -100 = all killed)
Conditions in all cases: 10 µM unless noted
NCI-H23 lung = system: NCI-H23 lung
NCI-H226 lung = system: NCI-H226 lung
NCI-H322M lung = system: NCI-H322M lung
HOP-62 NSCLC = system: HOP-62 NSCLC
NCI-H460 lung = system: NCI-H460 lung
HOP-92 NSCLC = system: HOP-92 NSCLC
NCI-H522 lung = system: NCI-H522 lung
A549/ATCC NSCLC = system: A549/ATCC NSCLC
786-0 renal = system: 786-0 renal
COLO 205 colon = system: COLO 205 colon
DU-145 prostate = system: DU-145 prostate
K-562 leukemia = system: K-562 leukemia
MALME-3M melanoma = system: MALME-3M melanoma
MDA-MB-231 breast = system: MDA-MB-231 breast
RXF 393 renal = system: RXF 393 renal
SF-268 CNS = system: SF-268 CNS
SF-295 CNS = system: SF-295 CNS
SF-539 CNS = system: SF-539 CNS
UACC-257 melanoma = system: UACC-257 melanoma
M14 melanoma = system: M14 melanoma

Measured: growth

CCOC(=O)c1csc(NC(=O)COc2ccc(/C=C3\Oc4ccccc4C3=O)cc2)n1
inactive: NCI-H23 lung 86.5% | NCI-H226 lung 108% | NCI-H322M lung 95.4% | HOP-62 NSCLC 72.6% | NCI-H460 lung 95.4% | HOP-92 NSCLC 102% | NCI-H522 lung 55.1% | A549/ATCC NSCLC 88.7% | 786-0 renal 68.4% | COLO 205 colon 112% | DU-145 prostate 114% | K-562 leukemia 62.7% | MALME-3M melanoma 109% | MDA-MB-231 breast 81.7% | RXF 393 renal 79.6% | SF-268 CNS 88.3% | SF-295 CNS 102% | SF-539 CNS 95.5% | UACC-257 melanoma 87.9% | M14 melanoma 94.6%

O=c1[nH]c(-c2ccccc2)nc2sc3cc(O)ccc3c12
inactive: NCI-H23 lung 84.6% | NCI-H226 lung 79.6% | NCI-H322M lung 81.2% | HOP-62 NSCLC 105% | NCI-H460 lung 84.1% | HOP-92 NSCLC 94.8% | NCI-H522 lung 75.5% | A549/ATCC NSCLC 81.6% | 786-0 renal 79.3% | COLO 205 colon 110% | DU-145 prostate 83.6% | K-562 leukemia 25.9% | MALME-3M melanoma 74.1% | MDA-MB-231 breast 101% | RXF 393 renal 82.2% | SF-268 CNS 86.2% | SF-295 CNS 95.3% | SF-539 CNS 82.8% | UACC-257 melanoma 109% | M14 melanoma 75.2%

Cc1ccc(NC(=O)Cn2cc(CN3CCN(c4ccnc5cc(Cl)ccc45)CC3)nn2)cc1
inactive: NCI-H23 lung 90% | NCI-H226 lung 84.9% | NCI-H322M lung 97.7% | HOP-62 NSCLC 70.3% | NCI-H460 lung 92.2% | HOP-92 NSCLC 52.6% | NCI-H522 lung 87.3% | A549/ATCC NSCLC 93.4% | 786-0 renal 96% | COLO 205 colon 98.8% | DU-145 prostate 102% | K-562 leukemia 63.8% | MALME-3M melanoma 100% | MDA-MB-231 breast 77.1% | RXF 393 renal 88.5% | SF-268 CNS 80.1% | SF-295 CNS 86.3% | SF-539 CNS 98.7% | UACC-257 melanoma 103% | M14 melanoma 103%

COc1ccc(OC)c(-c2nc(SCC(=O)c3ccc(C#N)cc3)[nH]c(=O)c2C#N)c1
inactive: NCI-H23 lung 98.1% | NCI-H226 lung 101% | NCI-H322M lung 105% | HOP-62 NSCLC 99.7% | NCI-H460 lung 112% | HOP-92 NSCLC 99% | NCI-H522 lung 90.4% | A549/ATCC NSCLC 103% | 786-0 renal 101% | COLO 205 colon 86.9% | DU-145 prostate 99.6% | K-562 leukemia 111% | MALME-3M melanoma 97.8% | MDA-MB-231 breast 101% | RXF 393 renal 105% | SF-268 CNS 93.3% | SF-295 CNS 99.5% | SF-539 CNS 93.8% | UACC-257 melanoma 99.9% | M14 melanoma 91.7%

CN(c1cc2ncc(=O)[nH]c2cc1NC(N)=NCc1ccc(Cl)cc1)C1CCCCC1
inactive: NCI-H23 lung 88.1% | NCI-H226 lung 72.8% | NCI-H322M lung 84.5% | HOP-62 NSCLC 80.8% | NCI-H460 lung 40.3% | HOP-92 NSCLC 28% | NCI-H522 lung 30.5% | A549/ATCC NSCLC 89.3% | 786-0 renal 68.5% | DU-145 prostate 71.7% | MALME-3M melanoma 29.9% | MDA-MB-231 breast 19.9% | RXF 393 renal 37.1% | SF-268 CNS 67.9% | SF-295 CNS 95.8% | SF-539 CNS 66.4% | UACC-257 melanoma 106% | M14 melanoma 40.1%
active: COLO 205 colon -63.6% | K-562 leukemia 2.83%

COc1ccc(C(=O)c2cc3c(N)c(C(=O)Nc4ccc(C)cc4)sc3nc2C)cc1
active: NCI-H460 lung 4.1% | RXF 393 renal -20.4% | SF-295 CNS 10% | SF-539 CNS -16%
inactive: NCI-H23 lung 43.3% | NCI-H226 lung 57.2% | NCI-H322M lung 48.9% | HOP-62 NSCLC 36.3% | HOP-92 NSCLC 70.8% | NCI-H522 lung 13.3% | A549/ATCC NSCLC 22.3% | 786-0 renal 42.9% | COLO 205 colon 18.7% | DU-145 prostate 17.3% | K-562 leukemia 13.6% | MALME-3M melanoma 36.1% | MDA-MB-231 breast 22% | SF-268 CNS 39.4% | UACC-257 melanoma 58.1% | M14 melanoma 17.3%

COc1ccc(/C=C(\C#N)n2nnc3cc(Cl)ccc32)cc1
active: NCI-H23 lung 8.62% | NCI-H322M lung 6.1% | NCI-H460 lung 1.99% | HOP-92 NSCLC -2.3% | NCI-H522 lung -15.7% | 786-0 renal -16.7% | COLO 205 colon -13.2% | DU-145 prostate -14.9% | K-562 leukemia 8.41% | MDA-MB-231 breast -56.3% | RXF 393 renal -55.2% | SF-295 CNS -20.9% | SF-539 CNS -60.5% | M14 melanoma -19.1%
inactive: NCI-H226 lung 12.8% | HOP-62 NSCLC 40.8% | A549/ATCC NSCLC 14.4% | MALME-3M melanoma 34.6% | SF-268 CNS 27.6% | UACC-257 melanoma 53%
